Anthrax LF prot: inhibitors of Bacillus anthracis lethal factor protease; P15917; multiplex microsphere protease cleavage assay, LF; inhibition, % at 10 µM; actives 0.12% (n = 360,000); further: plate controls were buffer without enzyme for full effect and enzyme alone for no effect
BoNT F protease: inhibitors of Botulinum neurotoxin F light chain protease | Multiplex microsphere protease cleavage assay, flow cytometry | inhibition, % at 10 µM | actives 0.22% (n = 360,000) | AID 588497; in the data active means inhibition above about 35%, passing the limit was not always enough; inconclusive means no clear call, values can overlap the other calls; further: plate controls were buffer without enzyme for full effect and enzyme alone for no effect
MazF activator: MazEF (E. coli) toxin RNase activation; P0AE70; FAM/BHQ RNA-DNA oligo cleavage fluorescence, 5 h; activation, % at 20 µM; actives 0.32% (n = 350,000); in the data active means activation above about 50%
Target sequence (P0AE70 whole entry, looked up): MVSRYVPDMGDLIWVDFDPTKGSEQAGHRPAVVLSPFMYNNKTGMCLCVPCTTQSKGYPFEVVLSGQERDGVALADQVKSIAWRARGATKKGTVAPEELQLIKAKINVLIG
BoNT-A LC inh2: inhibitors of Botulinum neurotoxin A light chain protease. inhibition, % at 10 µM. actives 0.17% (n = 360,000). multiplex microsphere protease substrate cleavage, flow cytometry. AID 588499; further: plate controls were buffer without enzyme for full effect and enzyme alone for no effect
Bead autofluor: flagged as autofluorescent in microsphere protease counterscreen. compound autofluorescence counterscreen, microsphere flow cytometry; active compounds read high. fluorescence intensity (no concentration beside the values). actives 3.1% (n = 360,000). AID 624483; in the data active means fluorescence intensity above about 16000; inconclusive means no clear call, values can overlap the other calls
* marks the source's active call; other numbers are inactive results; ? = inconclusive; . = no result given; ! = a repeat was not active. Sampled rows, rich in hits. Any-hit rate of the full collection: about 3.7%. Unless noted, no stated cut-off is given here; in the data, active means inhibition above about 30%; inconclusive means no clear call, values can overlap the other calls; inactive means below that.

SMILES | Anthrax LF prot | BoNT F protease | MazF activator | BoNT-A LC inh2 | Bead autofluor
Cc1c(NC(=O)c2ccc(NS(=O)(=O)c3ccc(F)c(F)c3)cc2)c(=O)n(-c2ccccc2)n1C | 3.5 | 11.9 | 0.1 | 1.9 | 4558
O=S(=O)(O)c1cccc2cccc(Nc3ccccc3)c12 | -9.2 | -13.7 | -7.6 | -2.1 | 5849
Cc1ccc(N2C(=O)NC(=O)/C(=C\c3cccn3C(C)(C)C)C2=O)cc1 | 1.1 | -3.8 | -29.1 | -0.2 | 2567
COC(=O)[C@H]1C[C@H](OC(=O)Nc2cccs2)[C@@]2(O)CN(S(=O)(=O)c3ccc(C)cc3)CC2[C@H]1C(=O)OC (stereo partly specified) | -2.0 | -3.8 | 4.5 | -0.1 | 2916
CC(C)(Oc1cccc2ccccc12)C(=O)O | -2.8 | -6.5 | 6.0 | -2.5 | 17702*
CCOC(=O)C1(Cc2ccccc2C)CCCN(C(=O)c2ccc(C(C)=O)s2)C1 (stereo unspecified) | -3.8 | -2.7 | -4.1 | -0.1 | 3734
O=C(CN1C(=O)COc2ccccc21)N(Cc1ccccc1)Cc1ccccn1 | -0.3 | 3.6 | -8.7 | ? | 22246*
CC[N+](CC)(CC)CCC(O)(c1ccccc1)C1CCCCC1 (stereo unspecified) | 3.3 | -3.0 | 8.4 | 0.7 | 5473
Cc1ccc(NC(=O)CNc2ccc(OC(C)C)cc2)c(C)c1 | -7.6 | -19.9 | 9.6 | 2.8 | 19175*
CN(C)S(=O)(=O)N1CCc2ccccc2C1 | -1.3 | -6.5 | 5.4 | -3.2 | 24594*
COC(=O)c1ccc2nc(-c3ccc(C#N)cc3)c(Cc3cccc(Cl)c3)n2c1 | -6.6 | 7.7 | . | 0.8 | 7682
COc1ccccc1NC(=O)CSc1nc2c(oc3ccccc32)c(=O)n1C | 0.4 | -0.1 | 7.2 | 1.2 | 5668
CC(C)N1C2OC(C3OC4C(O3)N(C(C)C)S(=O)(=O)N4C(C)C)OC2N(C(C)C)S1(=O)=O (stereo unspecified) | 1.7 | 0.1 | 2.0 | 0.1 | 23341*
CN(Cc1ccccc1)C(=O)c1ccc2nc([C@@H]3O[C@H](CO)[C@H](O)[C@H](O)[C@H]3O)[nH]c2c1 | -4.1 | -11.5 | . | -0.4 | 3152
COc1ccc(C(=O)OCC(=O)Nc2ccc(F)cc2F)cc1OC | -1.4 | -6.3 | 5.9 | -0.6 | 3602
COc1ccc(NC(=O)N2CCN(S(C)(=O)=O)CC2)cc1OC | -1.1 | -2.1 | 4.2 | -1.2 | 22966*
Cn1c(CN2CCOCC2)c(C#N)c2ccccc21 | -8.5 | 9.7 | 47.7 | 7.7 | 17523*
COc1ccc(/C=C2\C(=O)NCC(=O)N2Cc2ccccc2)cc1 | -11.5 | 4.6 | -1.1 | -0.6 | ?
CCOC(=O)N1CCN(C(=O)/C(=C/c2ccc(OC)cc2)NC(=O)c2ccccc2)CC1 | -0.1 | -13.0 | 6.0 | 0.1 | 2819
Cc1ccc2nc(N3C(=O)C(O)=C(C(=O)c4ccco4)C3c3cccs3)sc2c1 (stereo unspecified) | 2.7 | -0.4 | 109.8* | 1.4 | 8263
Cc1occc1C(=O)N/N=C/C1=C(N2CCOCC2)C(=C/c2ccc(Cl)cc2Cl)/CC1 | 1.0 | -6.4 | 32.8 | 0.0 | 3857
N#CC1(NC(=O)CSc2nnc(C3CC3)n2N)CCCCC1 | -1.0 | 2.6 | 0.1 | 0.4 | 3925
O=c1cc(-c2ccccc2)[nH]c2[nH]n(-c3ccccc3)c(=O)c12 | 0.1 | -2.9 | 8.9 | -1.9 | 17478*
O=C(CC[C@H]1O[C@@H](n2ccc(=O)[nH]c2=O)[C@H](O)[C@@H]1O)N[C@H](Cc1ccccc1)C(=O)NCC1CCCCC1 | -28.2 | -57.7 | . | -9.9 | 6760
CCOC(=O)C1=C(c2ccccc2)N=c2sc(=Cc3cc(OC)c(OC)c(OC)c3)c(=O)n2C1c1cccs1 (stereo unspecified) | 36.7* | 17.6 | . | 32.4* | 3180
SMILES | Anthrax LF prot | BoNT F protease | MazF activator | BoNT-A LC inh2 | Bead autofluor
COc1ccc(-c2n[nH]c(C)c2-c2cnn(-c3ccccc3)c2)c(O)c1 | 0.3 | -0.4 | 9.7 | ? | 19850*
COc1ccc(/C=C(/C#N)C(=O)NC2CCCCC2)cc1Br | 0.6 | 35.8* | 11.0 | 0.9 | 3886
CC(Nc1nc(-c2ccccc2)nc2ccccc12)c1ccccc1 (stereo unspecified) | -1.2 | -0.6 | 5.4 | -0.2 | 6147
Cc1ccc(Cl)cc1N1CCN(S(=O)(=O)c2c(C)[nH]c(=O)[nH]c2=O)CC1 | 0.4 | 1.4 | -3.4 | ? | 19342*
Cc1cc2nc(C(C)(C)C)c(Cc3cccc(Cl)c3)n2c(C)c1Br | 4.8 | 7.6 | . | 0.3 | 4272
Cc1ccc(-n2c(C)cn(C(=O)c3ccccc3)c2=S)cc1 | -0.7 | 2.1 | -10.1 | 2.3 | 15652
Cc1[nH]nc(N=CC2=C(O)CC(C)(C)CC2=O)c1-c1ccc(Cl)cc1 | 2.6 | -5.9 | 2.2 | ? | 20907*!
CC(C)C(=O)Nc1ccc(NC(=S)NC(=O)c2ccc([N+](=O)[O-])cc2)cc1 | -2.4 | -3.9 | -11.8 | -1.9 | 23025*
C[C@@H]1CN([C@@H](C)CO)C(=O)CCCn2nncc2CO[C@@H]1CN(C)C(=O)Nc1ccc(C(C)(C)C)cc1 | -0.9 | -6.6 | 3.2 | -0.1 | 3719
C=C(C)CSc1nnc(-c2cc(OC)c(OC)c(OC)c2)n1N | 1.1 | -5.9 | 11.6 | -5.0 | 21195*
Cc1ccc(S(=O)(=O)N2CCC(C(=O)OCC(=O)N3CCCC3=O)CC2)cc1C | . | . | 3.2 | . | .
OCC(CO)(CO)N=Cc1c(O)ccc2ccccc12 | 0.1 | 2.1 | 7.6 | 0.3 | 16546*
Cc1ccccc1-n1cnc2cc(NCc3cccs3)ccc21 | -3.0 | -8.4 | 4.7 | ? | 23047*
O=C(O)c1cc(NCc2ccc(F)cc2)ccc1N1CCOCC1 | -3.4 | -6.7 | -0.5 | 1.1 | 3387
COc1ccc2cc(C#N)c(SCC(=O)NNC(=O)Cc3ccccc3)nc2c1 | 0.2 | -1.9 | -66.5 | 1.0 | 19935*
C[C@H](c1ccccc1)N1C[C@@H](COCc2ccccc2)Oc2cc(N3CCC[C@H]3CO)ccc2S1(=O)=O | -3.4 | 1.0 | . | -1.1 | 8696
CCOC(=O)c1c(N/C=C(\C#N)c2nc(-c3ccc(OC(C)=O)cc3)cs2)sc2c1CCC2 | -6.7 | 7.5 | 6.2 | 2.1 | 3058
C#CCn1cc(CNC[C@H]2O[C@@H](n3cnc4c(=O)[nH]c(N)nc43)[C@H](O)[C@@H]2O)c2ccccc21 | 4.1 | -16.7 | . | -0.5 | 5871
COc1ccc(OC)c(NC(=O)c2ccc(S(=O)(=O)N3CCN(C)CC3)cc2)c1 | -0.6 | -2.2 | -1.9 | 0.5 | 22427*
CCCn1nc(NC(=O)C2CCCO2)c2cc3cc(C)ccc3nc21 (stereo unspecified) | -1.1 | -1.5 | -1.5 | -0.3 | 21148*
COc1ccc(-c2nnc3n2N=C(C)CS3)cc1 | -1.3 | -1.1 | 4.2 | ? | 23552*
CN(C)N(C(=O)c1cc(-c2cccs2)nn1-c1ccccc1)C1CCS(=O)(=O)C1 (stereo unspecified) | -7.8 | -5.5 | 3.3 | -0.7 | 3398
COC(=O)c1c(NC(=O)CCCC(=O)O)sc2c1CCC2 | -0.3 | 0.7 | -1.7 | -0.7 | 22669*
CC1(c2nnnn2-c2ccc3c(c2)OCCO3)CCC(=O)N1Cc1cccnc1 (stereo unspecified) | 2.5 | -0.2 | . | -1.1 | 5907
COc1ccc(NC(=O)Nc2nnc([C@H]3C[C@H](O)[C@@H](CO)O3)s2)cc1 | -4.4 | 3.3 | . | -0.3 | 3859
O=C1CC(c2ccco2)CC(O)=C1C=Nc1cc(Cl)ccc1O (stereo unspecified) | 0.7 | 22.4 | -29.2 | 0.6 | 4222
CCCc1cc(-c2n[nH]c(C)c2-c2ccc(C(=O)OCC)o2)c(O)cc1O | -9.0 | -3.1 | -7.0 | 1.9 | 19356*
CCOc1ccc(C(=O)CN2C(=O)NC3(CCCc4ccccc43)C2=O)cc1 (stereo unspecified) | -5.1 | 1.6 | 3.7 | 0.1 | 2789
Cc1csc(NC(=O)C2CCN(C(=O)CSc3nnc(C)n3Cc3ccccc3)CC2)n1 | 0.7 | -5.6 | 1.1 | ? | 20510*

Compound activity from PubChem BioAssay.
